Bioassay records (PubChem BioAssay)
Vaccinia Venus – inhibitors of vaccinia virus (Venus reporter) | 0.46% of 330,000 active | Potency, µM (doses to about 36.5 µM), inactives show at the top dose activity change, negative = inhibition, most hits filed as inhibitors | Vaccinia virus Venus reporter expression, fluorescence | AID 720580; calls by dose curve; tested in A549 cells; note: nearly all actives have a fitted effect of over 30% in size
Marburg entry inh – inhibitors of Marburg virus binding or cell entry | AID 540276 | 1.8% of 300,000 active | Marburg virus pseudotyped entry inhibition, cell reporter | Potency, µM (top dose mostly 37.8 µM), for inactives: at the top dose activity change, negative = inhibition, usual class: inhibitors; calls by dose curve; tested in HEK293 cells
VACV mCherry inh – vaccinia inhibition (mCherry reporter); Vaccinia virus mCherry reporter infection, fluorescence; Potency, µM (series often up to 36.5 µM), without a hit: at the highest dose activity change, negative = inhibition, hits mostly inhibitors; 0.63% of 310,000 active; calls by dose curve; tested in A549 cells; note: nearly all actives have a fitted effect of over 35% in size
Sm TGR block – S. mansoni TGR enzyme inhibition; Q962Y6; purified TGR, DTNB reduction, TNB absorbance 405 nm; Potency, µM (highest dose often 114 µM), inactives show at the top dose activity change, negative = inhibition, usual class: inhibitors; 3% of 360,000 active; AID 485364; active = well fitted inhibition curve with a large enough effect; inconclusive = small, poorly fitted or top-dose-only effect; inactive = no such curve, though single readings can be large or run the other way; note: nearly all actives have a fitted effect of over 60% in size
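TGR 20 nM + NADPH 100 uM (dispensed conc.), cpd preinc 15 min RT; start with NADPH (500 uM addition) then DTNB (15 mM addition). Kinetic TNB absorbance, 405 nm filter. Four-parameter Hill fit across titration.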
FMDV inh – foot and mouth disease virus antiviral activity | FMDV antiviral cell-based qHTS | Potency, µM (doses to about 57.9 µM), inactives show at the top dose activity change, negative = inhibition, hits mostly inhibitors | 1.2% of 410,000 active; calls by dose curve; tested in HEK293T cells; note: read-out not given here; nearly all actives have a fitted effect of over 45% in size
Lassa entry inh – Lassa virus entry inhibition; AID 540256; Lassa virus pseudotype entry inhibition, cell reporter; 1.2% of 300,000 active; Potency, µM (doses to about 37.9 µM), for the others: at the highest dose activity change, negative = inhibition, actives largely listed as inhibitors; calls by dose curve; tested in HEK293 cells; note: nearly all actives have a fitted effect of over 50% in size
Starred values were filed as active, the others as inactive; i = inactive; ? = inconclusive; / = no result given; [ ] = remark or other dose. Most compounds without a hit are left out; they make up all but 5.4% or so of the library. % is set by controls: 0 for no effect and ±100 for the full control effect; potency is the fitted concentration of half-maximal effect.

SMILES	Vaccinia Venus	Marburg entry inh	VACV mCherry inh	Sm TGR block	FMDV inh	Lassa entry inh
COc1cccc(NC(=O)C2CC(=O)n3cnnc3S2)c1 (centres undefined)	-4%	14%	1%	0.63µM*	-18%	1%
Cc1ccccc1NC(=O)c1sc2nc3c(cc2c1N)CN(Cc1ccccc1)CC3	-16%	-18%[46.1 µM]	-19%	79µM*	-58%	-22%[46.1 µM]
COC(=O)c1c(OCc2ccccc2)cc(=O)n2c1CCN(Cc1cccc(C)n1)CC2	0%	/	0%	/	-3%	/
Cc1ccc(C)n1-c1cccc(S(=O)(=O)N2CCOCC2)c1	-5%	0%[46.1 µM]	-15%	35µM*	-8%	?
O=C(Nc1ccc(-c2cc(C(F)(F)F)nn2-c2ccccc2)cc1)c1cccc(F)c1	?	?	-9%	11%	-11%	?
CCOc1cc(/C=C2/C(=O)ON=C2C)ccc1OCc1ccccc1F	-10%	?	-16%	-9%	/	?
COc1ccccc1N1C(=O)NC(=O)/C(=C/c2ccc3c4c(cccc24)CC3)C1=O	8%	7%	-2%	32µM*	?	-1%
CCc1ccccc1NC(=O)C1C2C=CC(O2)C1C(=O)O (centres undefined)	0%	1%[46.1 µM]	i	18µM*	-2%	10%[46.1 µM]
CCCn1c(=O)c2ccccc2n2c(SCC(N)=O)nnc12	3%	-1%[46.1 µM]	-2%	8%	-13%	28%[46.1 µM]
CCCCC1(CC(=O)OC)C(=O)N(c2ccccc2)N(c2ccccc2)C1=O	-1%	?	-12%	-8%	-9%	-3%
Cc1ccccc1Cc1nc2cccnc2n1C1CCN(C(=O)CC2NC(=O)c3ccccc32)CC1 (centres undefined)	6%	/	-6%	/	-24%	/
CCOC(=O)N/N=C\C=C\c1ccco1	-4%	20%[46.1 µM]	i	22µM*	17%	?
CC(=O)N1CCN(C(=O)c2ccc(-n3c(C)ccc3C)cc2)CC1	-12%	?	i	-29%	-11%	-12%
CCCN1C(=O)C2(c3ccccc31)c1c(oc3ccc(C)cc3c1=O)C(=O)N2CCOC (centres undefined)	-7%	14%[46.1 µM]	-7%	7%	-18%	-15%[46.1 µM]
Cc1cc(Br)cc2c1NC(=O)C2(c1c(C)n(C)n(-c2ccccc2)c1=O)c1c(C)n(C)n(-c2ccccc2)c1=O	-6%	10%	-16%	45µM*	-16%	11%
CC1=C(C(=O)OC2CCCCCCC2)C(c2cccc(O)c2)NC(=O)N1 (centres undefined)	-19%	?	-28%	1%	?	1.8µM*
CC1CN(CCC(=O)NC(c2cccnc2)C(F)(F)F)Cc2cc(Cl)ccc2O1 (centres undefined)	-10%	/	-10%	/	-7%	/
Cc1ccccc1-c1nc(CS(=O)(=O)CC(=O)NC2CCCC2)c(C)o1	/	/	/	40µM*	-15%	/
CCOc1ccc(CNC(=O)c2ccc3oc(=O)n(Cc4ccccc4)c3c2)cc1	-11%	/	-15%	-3%	?	5µM*
CCN1C(=O)[C@@H]2[C@H]3[C@H](O)[C@H](O)CC(=NO[C@H](C)c4cn([C@H](CO)Cc5ccccc5)nn4)[C@@H]3CC[C@H]2C1=O	/	-11%[14.2 µM]	/	/	/	25%[14.3 µM]
O=C(O)C1C2C=CC3(CN(Cc4ccco4)C(=O)C13)O2 (centres undefined)	/	/	/	?	0%	/
CC(=O)NCCNc1nc(NC(C)C)nc2cc(-c3ccccc3)sc12	-20%	/	8%	/	-11%	/
C=CCNC(=O)/C(C#N)=C/c1c(C)nn(-c2ccccc2)c1Cl	-15%	7.9µM*	i	-1%	-8%	14%
O=C(NC(=S)Nc1ccc(CN2CCOCC2)cc1)c1ccc(-c2cccc(Cl)c2)o1	/	/	/	-33%	35µM*	/
NC(CCc1ccccc1)c1csc(NC(=O)Nc2ccccc2Oc2ccccc2)n1 (centres undefined)	11µM*	/	?	/	?	/
SMILES	Vaccinia Venus	Marburg entry inh	VACV mCherry inh	Sm TGR block	FMDV inh	Lassa entry inh
COc1ccc(C(=O)c2c(C(F)(F)F)oc3c2C(=O)c2ccccc2C3=O)cc1OC	5.6µM*	2.8µM*	/	-9%	10µM*	2.5µM*
COC(=O)C1=C(C)N(c2cc(C)cc(C)c2)/C(=C/c2ccco2)C1=O	-16%	?	-1%	?	?	?
Cc1nnsc1C(=O)Oc1ccc(C#N)cc1	-2%	3%[46.1 µM]	-3%	16µM*	6%	-3%[46.1 µM]
Cc1cccc(NC(=O)N2CCC(CN3CCCCCC3)CC2)c1C	-10%	/	-10%	?	-6%	22%[46.1 µM]
O=C(CCc1nc2sc3c(c2c(=O)[nH]1)CCCC3)NCCOc1ccccc1	1%	20%	-10%	-6%	2%	?
CCNC(=S)Nc1cc(OC)c(NC(=O)c2ccco2)cc1OC	-5%	0%	i	?	5%	-9%
CCOC(=O)Cn1c(=O)oc2cc(S(=O)(=O)N3CCN(c4ccc(F)cc4)CC3)ccc21	-2%	8%[46.1 µM]	i	1%	-24%	0%[46.1 µM]
C=CCOCCN1C(=O)C2C(c3ccccc3)C=CC(c3ccccc3)C2C1=O (centres undefined)	-18%	?	?	-33%	?	24%
CCN(CC)c1ccc(/C=C2/SC(=O)N(C(C)C)C2=O)o1	58%	?	-21%	11µM*	11%	?
CCOC(=O)CNC(=O)c1cc(-c2ccccn2)nc2c(C)c(Cl)ccc12	0%	5µM*	-6%	-5%	-16%	-16%
COc1ccc(CN2CCNC(=O)C2CC(=O)NCc2ccc(C)s2)c(OC)c1 (centres undefined)	/	/	/	32µM*	-19%	/
COC(=O)c1c(C)nn(-c2ccc(F)c(Cl)c2)c1-c1cc(C)on1	-12%	4.5µM*	-2%	-1%	?	?
Cc1nn(-c2ccccc2)c(C)c1/C=N/NC(=O)c1cc(-c2ccc(Cl)s2)[nH]n1	/	9.2µM*	/	19%	4µM*	10µM*
Cc1nn(C)c2c1c(-c1ccccc1)cc(=O)n2Cc1ccc(F)cc1	-1%	/	-11%	-7%	6%	-10%[46.1 µM]
CC(C)(C)OC(=O)N1CCC[C@H]1c1nnc(SCc2ccc(Cl)cc2Cl)o1	-27%	8.9µM*	/	-20%	40µM*	?
CC1CCN(S(=O)(=O)c2cc(C(=O)Nc3ccc(Br)cc3F)n(C)c2)CC1	-14%	/	-11%	-7%	-24%	-6%[46.1 µM]
Cc1ccc(N2C(=O)C(CC(=O)Nc3cccc(F)c3)N(C3CC3)C2=O)cc1 (centres undefined)	-17%	/	-20%	50µM*	11%	/
CCCOc1ccc(Oc2nc(NCC(C)C)nc(N(C)C)n2)nn1	-13%	-1%[46.1 µM]	-20%	0%	-15%	7%[46.1 µM]
COC(=O)CNc1c(-c2ccccn2)nc2ccc(Br)cn12	/	29%	/	40µM*	34%	6%
CS(=O)(=O)NCCSCc1ccco1	-5%	5%	-5%	20µM*	/	0%
Oc1ccc(C2C=C(c3ccc(F)cc3)Nc3ncnn32)cc1 (centres undefined)	/	/	/	45µM*	-17%	/
CCN1CCN(Cc2ccc(NC(=O)c3ccc(C)c(NC(=O)c4cncc(-c5cccs5)c4)c3)cc2C(F)(F)F)CC1	16µM*	/	?	/	-16%	/
